Assay [1] deals with Thyrotropin-releasing hormone receptor (Homo sapiens) (UniProt P34981). The experiment in a line: qHTS assay to identify small molecule agonists of the thyrotropin-releasing hormone receptor (TRHR) signaling pathway (AID 1346891; calls by dose curve;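 further: HEK293 cells expressing TRHR with calcium dye readout; series mostly up to about 58 µM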). In short, it runs like this:
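Overnight-plated (18 h, 37 °C, 5% CO2) TRHR-Hek293 cells; 2 h calcium dye at 37 °C; compound in DMSO; 3-min kinetic fluorescence read.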

Assay [2] can be described thus: Human pregnane X receptor (PXR) small molecule agonists, qHTS cell viability counter screen (AID 1346977). Further: nearly all actives have a fitted effect of over 50% in size. A digest of the protocol:
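After a 5hr pre-incubation, PXR-Luc HepG2 cells received compounds plus positive control in DMSO and were kept 24hr at 37C. Cell viability was quantified by fluorescence from CellTiter-Fluor added for the final hour.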
Background: Quantitative high-throughput screening tests each substance at several concentrations.

The nature of assay [3]: Caspase-3/7 induction in HepG2 cells by small molecules, qHTS assay (AID 1346978). Further: nearly all actives have a fitted effect of over 15% in size. A digest of the protocol: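 Wild-type HepG2 cells, 2,000/well, settled 5 hr at 37 C and 5% CO2, then compound-treated for 17 hr; caspase-3/7 activity read by luminescent Caspase-Glo 3/7 after 30 min at room temperature.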
Assay [4] in a line: Caspase-3/7 induction in CHO-K1 cells by small molecules, qHTS cell viability counter screen (AID 1346979). Further: nearly all actives have a fitted effect of over 35% in size. A digest of the protocol:
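Multiplexed with Caspase-Glo 3/7 in CHO-K1 cells, this counter screen added CellTiter-Fluor after 16hr of compound exposure and recorded fluorescence 1hr later.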

A short description of assay [5]: Caspase-3/7 induction in CHO-K1 cells by small molecules, qHTS assay (AID 1346980). Further: nearly all actives have a fitted effect of over 15% in size. In short, it runs like this:
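Wild-type CHO-K1 cells exposed to compounds for 17hr at 37 C, 5% CO2. Caspase-3/7 activity then measured by Caspase-Glo 3/7 luminescence after 30min at room temperature.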

Assay [6] deals with Nuclear receptor subfamily 1 group I member 2 (Homo sapiens) (UniProt O75469). The experiment in a line: Human pregnane X receptor (PXR) small molecule agonists, qHTS assay (AID 1346982). Further: nearly all actives have a fitted effect of over 35% in size. Further: potency means the concentration at half of the fitted maximal effect. In short, it runs like this:
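Reporter HepG2 cells expressing PXR-Luc are cultured in charcoal-stripped FBS (5%), treated with compounds for 24 hr at 37 C, and assayed by ONE-Glo luminescence after 30 min at room temperature.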

The target of assay [7] is Cytochrome P450 2D6 (Homo sapiens) (UniProt P10635). The assay is described as follows: Cytochrome P450 Family 2 Subfamily D Member 6 (CYP2D6) small molecule antagonists: luciferase reporter qHTS assay (AID 1671196). Further: nearly all actives have a fitted effect of over 50% in size. Further: potency means the concentration at half of the fitted maximal effect. In short, it runs like this:
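Test chemicals meet CYP2D6 plus proluciferin substrate (10 min, RT); NADPH regenerating solution then drives turnover for 1 h. Detection reagent halts the reaction; luminescence measured after 20 min.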
(In a reporter assay the amount or activity of a reporter protein is the signal.)

The target in assay [8] is Cytochrome P450 2C19 (Homo sapiens) (UniProt P33261). The assay is described as follows: Cytochrome P450 Family 2 Subfamily C Member 19 (CYP2C19) small molecule antagonists: luciferase reporter qHTS assay (AID 1671197). Further: nearly all actives have a fitted effect of over 65% in size. Further: potency means the concentration at half of the fitted maximal effect. In short, it runs like this:
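CYP2C19 P450-Glo, 1536-well qHTS. Cpd + enzyme/proluciferin substrate 10 min RT; + NADPH regen, 37C 1 h; stop with luciferin detection reagent, 20 min RT, luminescence (RLU). Pos ctrl ketoconazole.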

For assay [9], the target named is Voltage-gated inwardly rectifying potassium channel KCNH2 (Homo sapiens) (UniProt Q12809). The experiment in a line: Human Ether-a-go-go-Related Gene (hERG) channel small molecule antagonists: fluorescence cell-based qHTS assay (AID 1671200).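 Further: hERG-expressing U2OS cells given a thallium stimulus after FluxOR II dye loading; series mostly up to about 77 µM; nearly all actives have a fitted effect of over 50% in size.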 In short, it runs like this: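 Cell line hERG-U2OS; dye FluxOR II, 1 h RT dark; Tl+ stimulus; ex 480/em 540 nm, read each second for 2 min.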
Background: Block of hERG is tested as a sign of cardiac risk.

Assay [10] concerns the target Cytochrome P450 3A4 (Homo sapiens) (UniProt P08684). The experiment in a line: Cytochrome P450 Family 3 Subfamily A Member 4 (CYP3A4) small molecule antagonists: luciferase reporter qHTS assay (AID 1671201). Further: series mostly up to about 120 µM; nearly all actives have a fitted effect of over 50% in size. A digest of the protocol: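 Room-temperature assay throughout: 10 min compound–enzyme/substrate preincubation, 1 h reaction after NADPH regeneration solution, 20 min detection. Luciferin formed from proluciferin substrate is quantified by luminescence.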

For assay [11], the target named is Cytochrome P450 2C9 (Homo sapiens) (UniProt P11712). The experiment in a line: Cytochrome P450 Family 2 Subfamily C Member 9 (CYP2C9) small molecule antagonists: luciferase reporter qHTS assay (AID 1671198). Further: nearly all actives have a fitted effect of over 50% in size. Further: potency means the concentration at half of the fitted maximal effect. In short, it runs like this:
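P450-Glo proluciferin substrate with CYP2C9 enzyme; 10 min RT preincubation, then NADPH regeneration 1 h at 37C; luciferin detection reagent 20 min RT, luminescence in relative luminescence units.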

Assay [12] has as its target Cytochrome P450 1A2 (Homo sapiens) (UniProt P05177). The assay is described as follows: Cytochrome P450 Family 1 Subfamily A Member 2 (CYP1A2) small molecule antagonists: luciferase reporter qHTS assay (AID 1671199). Further: nearly all actives have a fitted effect of over 50% in size. Further: potency means the concentration at half of the fitted maximal effect. A digest of the protocol: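 Steps: enzyme-substrate mix dispensed; test compounds and furafylline control pinned in; 10 min room temperature; NADPH regeneration solution added, 1 h; reaction stopped with luciferin detection reagent; luminescence read after 20 min.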

Assay [13] has as its target Nuclear receptor subfamily 1 group I member 2 (Rattus norvegicus) (UniProt Q9R1A7). The assay is described as follows: Rat pregnane X receptor (rPXR) activation by small molecules, qHTS assay (AID 1346983). Further: nearly all actives have a fitted effect of over 20% in size. The following applies: rPXR luciferase reporter cells, One-Glo luminescence, 24 h; max activation: stronger effect = higher value. In short, it runs like this: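 Cell-based rPXR activation assay: rPXR cells, 2,000 per well, rested 5hr at 37 C, then exposed to compounds in DMSO for 24 hr at 37 C. Luciferase activity read by One-Glo luminescence after 30 min at room temperature.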

Assay [14] addresses Nuclear receptor subfamily 1 group I member 2 (Homo sapiens) (UniProt O75469). The assay is described as follows: CYP3A4 induction through human pregnane X receptor (PXR) by small molecules, qHTS assay (AID 1346984). Further: nearly all actives have a fitted effect of over 40% in size. A digest of the protocol: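 Induction measured in HepG2-based DPX-2 cells co-expressing human PXR and a CYP3A4 promoter-driven luciferase. After a 24-hour compound exposure, cells received CYP3A4 luciferin substrate at 3uM final for 3 hours, and light output was then recorded.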

The target is the same in assay [15]. The assay is described as follows: Human pregnane X receptor (PXR) activation by small molecules, qHTS assay (AID 1346985). Further: nearly all actives have a fitted effect of over 40% in size. In short, it runs like this:
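DPX-2 cells (HepG2 co-transfected with a PXR response element and a CYP3A4-promoter luciferase construct) were seeded at 2,000 per well, rested 5 hr at 37C, then exposed to DMSO-dissolved compounds for 24 hr. Activation was read as luciferase luminescence.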

The nature of assay [16]: Caspase-3/7 induction in HepG2 cells by small molecules, qHTS cell viability counter screen (AID 1346981). Further: series mostly up to about 92 µM; nearly all actives have a fitted effect of over 30% in size. In short, it runs like this:
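In this quantitative HTS counter screen, compounds delivered in DMSO were left on unmodified HepG2 cells for 16 hr at 37 C. Viability was then determined fluorometrically with CellTiter-Fluor, in parallel with caspase-3/7 induction in the same wells.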

Values without a mark were called inactive. Records with an inconclusive call do not appear. Calls of active or inactive are those of the source. Unless noted, the call rests on the fitted dose curve; in most records, active means well fitted curve in the direction sought with a large enough effect in the repeat runs; inconclusive means weak or mixed curves; inactive means no such curve, though single readings can be large; an effect the other way counts as inactive or inconclusive.
On the % scale 0 is the no-effect control and ±100 the full control effect.

Sequence of Cytochrome P450 2C19 (Homo sapiens) (P33261 whole entry, looked up): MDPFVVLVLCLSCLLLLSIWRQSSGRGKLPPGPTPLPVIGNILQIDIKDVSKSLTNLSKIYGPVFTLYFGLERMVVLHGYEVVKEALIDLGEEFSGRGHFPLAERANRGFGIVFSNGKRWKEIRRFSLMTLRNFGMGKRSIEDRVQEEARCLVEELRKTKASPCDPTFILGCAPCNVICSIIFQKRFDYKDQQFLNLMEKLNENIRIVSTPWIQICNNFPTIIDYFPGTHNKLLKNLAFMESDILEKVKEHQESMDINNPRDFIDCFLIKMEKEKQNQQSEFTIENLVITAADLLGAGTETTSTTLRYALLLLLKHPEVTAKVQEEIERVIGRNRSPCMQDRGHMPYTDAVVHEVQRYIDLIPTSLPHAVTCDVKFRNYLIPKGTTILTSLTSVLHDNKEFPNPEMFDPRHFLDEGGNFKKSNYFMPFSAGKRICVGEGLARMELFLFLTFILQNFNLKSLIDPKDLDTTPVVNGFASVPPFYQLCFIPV
Sequence of Cytochrome P450 2C9 (Homo sapiens) (P11712 whole entry, looked up): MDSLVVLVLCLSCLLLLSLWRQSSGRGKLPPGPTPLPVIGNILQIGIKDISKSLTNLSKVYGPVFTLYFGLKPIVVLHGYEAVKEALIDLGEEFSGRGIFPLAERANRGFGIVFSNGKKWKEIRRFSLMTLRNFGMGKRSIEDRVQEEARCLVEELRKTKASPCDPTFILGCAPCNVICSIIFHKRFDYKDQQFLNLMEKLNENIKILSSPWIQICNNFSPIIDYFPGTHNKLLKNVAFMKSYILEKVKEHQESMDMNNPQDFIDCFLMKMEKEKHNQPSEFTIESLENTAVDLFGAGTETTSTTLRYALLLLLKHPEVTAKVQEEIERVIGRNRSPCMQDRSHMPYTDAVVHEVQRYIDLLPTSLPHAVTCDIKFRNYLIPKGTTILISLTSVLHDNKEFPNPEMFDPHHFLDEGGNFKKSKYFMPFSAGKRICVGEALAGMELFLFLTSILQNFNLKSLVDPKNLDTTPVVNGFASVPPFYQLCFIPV
Sequence of Voltage-gated inwardly rectifying potassium channel KCNH2 (Homo sapiens) (Q12809 whole entry, looked up): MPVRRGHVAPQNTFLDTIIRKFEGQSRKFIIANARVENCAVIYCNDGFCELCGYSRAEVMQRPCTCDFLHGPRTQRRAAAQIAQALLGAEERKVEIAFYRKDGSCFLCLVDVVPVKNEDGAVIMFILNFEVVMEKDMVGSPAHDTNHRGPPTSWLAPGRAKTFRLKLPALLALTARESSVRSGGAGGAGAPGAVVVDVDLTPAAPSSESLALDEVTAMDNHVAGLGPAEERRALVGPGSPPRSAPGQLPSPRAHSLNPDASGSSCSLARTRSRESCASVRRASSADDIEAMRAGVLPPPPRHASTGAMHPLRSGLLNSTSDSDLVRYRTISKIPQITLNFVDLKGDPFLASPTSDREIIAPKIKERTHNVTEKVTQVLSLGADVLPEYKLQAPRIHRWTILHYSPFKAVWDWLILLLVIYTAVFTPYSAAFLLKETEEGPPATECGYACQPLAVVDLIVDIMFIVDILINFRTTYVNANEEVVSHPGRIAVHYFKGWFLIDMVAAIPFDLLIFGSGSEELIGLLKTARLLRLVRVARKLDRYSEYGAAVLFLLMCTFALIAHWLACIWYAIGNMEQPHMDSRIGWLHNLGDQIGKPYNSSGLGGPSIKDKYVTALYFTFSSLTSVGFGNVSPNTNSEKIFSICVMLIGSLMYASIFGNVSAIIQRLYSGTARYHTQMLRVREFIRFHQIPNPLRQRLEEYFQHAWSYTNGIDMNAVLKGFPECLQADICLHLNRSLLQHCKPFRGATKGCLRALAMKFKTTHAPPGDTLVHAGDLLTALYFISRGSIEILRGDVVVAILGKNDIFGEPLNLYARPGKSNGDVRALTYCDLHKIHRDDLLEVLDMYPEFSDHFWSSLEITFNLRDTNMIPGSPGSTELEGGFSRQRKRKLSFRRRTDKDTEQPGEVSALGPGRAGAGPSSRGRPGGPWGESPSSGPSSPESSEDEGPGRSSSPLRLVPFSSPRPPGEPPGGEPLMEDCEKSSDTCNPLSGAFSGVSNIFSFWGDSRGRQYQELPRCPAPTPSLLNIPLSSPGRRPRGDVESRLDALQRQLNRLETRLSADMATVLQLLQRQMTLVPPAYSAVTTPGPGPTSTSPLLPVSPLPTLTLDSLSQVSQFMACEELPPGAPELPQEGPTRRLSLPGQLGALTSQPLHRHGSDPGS
Sequence of Thyrotropin-releasing hormone receptor (Homo sapiens) (P34981 whole entry, looked up): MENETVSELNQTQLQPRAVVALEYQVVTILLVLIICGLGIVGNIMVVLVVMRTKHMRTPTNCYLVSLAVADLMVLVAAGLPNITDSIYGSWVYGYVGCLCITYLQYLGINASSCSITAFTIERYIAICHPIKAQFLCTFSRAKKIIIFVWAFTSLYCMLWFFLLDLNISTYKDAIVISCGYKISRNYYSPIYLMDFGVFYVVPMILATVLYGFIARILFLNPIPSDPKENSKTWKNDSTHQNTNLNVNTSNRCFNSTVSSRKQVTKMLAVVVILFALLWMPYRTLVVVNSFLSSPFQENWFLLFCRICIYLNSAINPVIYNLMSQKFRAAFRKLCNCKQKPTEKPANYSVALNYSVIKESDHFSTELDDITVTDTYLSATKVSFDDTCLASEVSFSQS
Sequence of Cytochrome P450 2D6 (Homo sapiens) (P10635 whole entry, looked up): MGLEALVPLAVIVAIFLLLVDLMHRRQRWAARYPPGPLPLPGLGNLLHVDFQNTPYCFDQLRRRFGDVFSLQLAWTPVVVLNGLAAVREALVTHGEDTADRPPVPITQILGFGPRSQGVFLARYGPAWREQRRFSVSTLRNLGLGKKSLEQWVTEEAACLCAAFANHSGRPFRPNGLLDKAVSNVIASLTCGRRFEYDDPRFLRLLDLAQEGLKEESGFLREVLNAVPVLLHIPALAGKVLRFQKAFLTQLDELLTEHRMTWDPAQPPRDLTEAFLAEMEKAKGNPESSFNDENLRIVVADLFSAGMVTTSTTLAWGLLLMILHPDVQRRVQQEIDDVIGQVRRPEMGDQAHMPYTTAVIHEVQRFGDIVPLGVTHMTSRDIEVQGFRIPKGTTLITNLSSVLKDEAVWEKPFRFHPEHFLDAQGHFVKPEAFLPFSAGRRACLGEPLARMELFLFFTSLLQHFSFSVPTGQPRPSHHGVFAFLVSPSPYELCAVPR
Sequence of Nuclear receptor subfamily 1 group I member 2 (Rattus norvegicus) (Q9R1A7 whole entry, looked up): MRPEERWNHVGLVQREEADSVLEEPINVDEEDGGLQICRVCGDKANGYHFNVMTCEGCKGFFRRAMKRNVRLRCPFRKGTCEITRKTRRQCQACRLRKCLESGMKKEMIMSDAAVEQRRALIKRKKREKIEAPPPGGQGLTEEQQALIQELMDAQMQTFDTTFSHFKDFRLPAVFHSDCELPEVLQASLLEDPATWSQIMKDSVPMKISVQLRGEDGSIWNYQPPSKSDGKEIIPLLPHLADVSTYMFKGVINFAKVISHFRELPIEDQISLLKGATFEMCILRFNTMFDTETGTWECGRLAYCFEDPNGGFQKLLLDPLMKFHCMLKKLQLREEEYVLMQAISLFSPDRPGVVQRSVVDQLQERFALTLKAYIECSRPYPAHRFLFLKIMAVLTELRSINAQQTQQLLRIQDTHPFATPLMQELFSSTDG
Sequence of Cytochrome P450 3A4 (Homo sapiens) (P08684 whole entry, looked up): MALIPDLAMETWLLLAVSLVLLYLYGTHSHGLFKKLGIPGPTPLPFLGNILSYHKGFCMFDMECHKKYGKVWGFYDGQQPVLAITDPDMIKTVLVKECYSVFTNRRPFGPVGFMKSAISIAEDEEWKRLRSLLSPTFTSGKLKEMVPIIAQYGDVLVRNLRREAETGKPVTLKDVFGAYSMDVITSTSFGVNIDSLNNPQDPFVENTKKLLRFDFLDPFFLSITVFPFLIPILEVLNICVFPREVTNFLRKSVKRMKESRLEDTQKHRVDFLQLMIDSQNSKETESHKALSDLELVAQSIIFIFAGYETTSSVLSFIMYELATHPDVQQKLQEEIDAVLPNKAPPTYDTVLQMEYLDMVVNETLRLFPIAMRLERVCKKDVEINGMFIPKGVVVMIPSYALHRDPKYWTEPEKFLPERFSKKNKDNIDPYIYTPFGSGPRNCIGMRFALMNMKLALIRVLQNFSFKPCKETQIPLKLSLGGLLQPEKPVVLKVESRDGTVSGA
Sequence of Nuclear receptor subfamily 1 group I member 2 (Homo sapiens) (O75469 whole entry, looked up): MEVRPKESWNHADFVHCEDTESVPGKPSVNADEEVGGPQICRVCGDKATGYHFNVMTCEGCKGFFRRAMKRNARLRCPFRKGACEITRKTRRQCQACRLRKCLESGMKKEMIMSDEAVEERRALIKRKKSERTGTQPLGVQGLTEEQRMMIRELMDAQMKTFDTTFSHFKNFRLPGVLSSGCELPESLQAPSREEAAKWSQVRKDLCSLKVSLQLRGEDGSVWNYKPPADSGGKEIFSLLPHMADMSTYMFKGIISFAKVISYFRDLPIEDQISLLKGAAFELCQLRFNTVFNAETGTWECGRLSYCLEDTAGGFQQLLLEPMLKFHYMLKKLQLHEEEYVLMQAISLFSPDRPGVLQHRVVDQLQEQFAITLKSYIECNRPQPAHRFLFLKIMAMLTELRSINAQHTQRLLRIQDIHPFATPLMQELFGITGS
Sequence of Cytochrome P450 1A2 (Homo sapiens) (P05177 whole entry, looked up): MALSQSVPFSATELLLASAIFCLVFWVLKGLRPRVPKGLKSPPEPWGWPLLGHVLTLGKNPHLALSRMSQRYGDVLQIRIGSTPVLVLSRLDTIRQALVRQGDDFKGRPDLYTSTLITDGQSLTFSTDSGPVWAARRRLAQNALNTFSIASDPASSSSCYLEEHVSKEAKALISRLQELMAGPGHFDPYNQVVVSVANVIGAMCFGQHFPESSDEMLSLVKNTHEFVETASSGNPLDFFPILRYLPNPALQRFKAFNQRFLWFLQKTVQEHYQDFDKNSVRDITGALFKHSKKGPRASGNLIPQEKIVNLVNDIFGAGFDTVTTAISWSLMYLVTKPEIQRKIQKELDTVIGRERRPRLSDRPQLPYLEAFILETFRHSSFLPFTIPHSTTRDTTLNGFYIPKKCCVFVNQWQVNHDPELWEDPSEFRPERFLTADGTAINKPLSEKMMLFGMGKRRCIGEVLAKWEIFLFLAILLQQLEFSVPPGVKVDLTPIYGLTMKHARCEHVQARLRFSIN

With `CC(C)COC(=O)C(C)C`, the compound was called inactive in assay [1], in [3] and in assay [5]. Besides, the Potency result in assay [2], in assay [4], in [6], in [7], in [9] and in assay [10] was “inactive” in each case. In addition, the Potency in assay [8] is 79.7 µM (active).
As for `COC[C@H](c1ccc(C(F)(F)F)cc1)N1CCN(C2(C)CCN(C(=O)c3c(C)ncnc3C)CC2)C[C@H]1C`, the result in [1], in [3] and in assay [5] was inactive. Besides, the Potency result in [2], in assay [4], in assay [6], in [11] and in assay [12] was “inactive” throughout. Also, the Potency in [7] was 34.7 µM (active).
Take `Cc1nccn1CC1CCc2c(c3ccccc3n2C)C1=O` (stereo not drawn): the compound was classed as inactive in assay [1], in assay [3] and in [5]. Further, the Potency entry in assay [2], in assay [4], in [6], in assay [8] and in assay [11] was “inactive” in each case. Besides, the Potency in assay [7] is 17.4 µM (active).
In the case of `NS(=O)(=O)c1cc2c(cc1C(F)(F)F)NC(Cc1ccccc1)NS2(=O)=O` (stereo not drawn), the outcome in [1], in [3] and in assay [5] was inactive. Besides, the Potency entry in assay [2], in assay [4], in [6], in assay [14], in assay [15] and in assay [12] was “inactive” each time. The max activation in assay [13] was -1.57%.
Regarding `CCCCCCOC(=O)CC(CC(=O)OCCCCCC)(OC(=O)CCC)C(=O)OCCCCCC`, the Potency entry in assay [2], in assay [4], in [6], in assay [7], in assay [12] and in assay [9] was “inactive” each time. The compound was classed as inactive in assay [3], in [5] and in [16]. The results for the Potency in assay [8] and in assay [11] were 39.9 µM (active) and 31.7 µM (active), respectively.
In the case of `CC(CCO)CCCC(C)(C)O` (stereo not drawn), the result in assay [1], in [3], in assay [5] and in [16] was inactive. For the same compound, the Potency result in [2], in [6], in assay [7], in assay [11], in [9] and in [10] was “inactive” throughout.
With `CCN(CC)C(=O)c1ccc(O)c(OC)c1`, the Potency entry in assay [2], in [4], in assay [6], in [14], in assay [15] and in [7] was “inactive” each time. In addition, the Potency result in assay [8], in assay [11], in [9] and in [10] was “inactive” in each case. The result in assay [3], in assay [5] and in [16] was inactive. In assay [13], the max activation is -5.72%.
Turning to `Cc1ncc(CSSCc2cnc(C)c(O)c2CO)c(CO)c1O`, the Potency entry in assay [2], in assay [4], in assay [6], in assay [14], in [15] and in assay [9] was “inactive” in each case. Also, the compound was classed as inactive in assay [3], in assay [5] and in assay [16]. Besides, the max activation in assay [13] was -2.5%. Further, the results for the Potency in assay [7], in assay [8] and in [11] were 6.17 µM (active), 15.5 µM (active) and 8.71 µM (active), respectively.
Consider `O=C(O)c1ccccc1-c1ccc(C(F)(F)F)cc1`, for which the call in assay [1], in assay [3], in assay [5] and in [16] was inactive. In addition, the Potency result in assay [2], in assay [6], in [14], in assay [15], in [7] and in assay [8] was “inactive” each time. Moreover, the Potency result in assay [9] and in [10] was “inactive” each time. Moreover, the max activation in assay [13] was -1.61%.
For `COc1ccc(N=[N+]([O-])c2ccc(OC)cc2)cc1`, the compound was classed as inactive in assay [1], in assay [3] and in [5]. For the same compound, the Potency entry in assay [2], in assay [9] and in assay [10] was “inactive” each time. Further, the Potency is 0.34 µM (active) in [6], 19.8 µM (active) in [8] and 7.03 µM (active) in [12].
With `CCCCCC[C@@H](CCC)C(=O)O`, the compound was called inactive in assay [1], in [3] and in [5]. The Potency result in assay [2], in assay [6], in assay [7], in assay [8], in [9] and in assay [10] was “inactive” each time. In addition, in assay [11], the Potency is 34.7 µM (active).

These data come from PubChem BioAssay (Tox21).
